In the library only some 1.4% were active in any assay of this set; here they are far more common.
KCNH2 3.1 block: KCNH2 3.1 (human) potassium channel inhibition. U2OS KCNH2 3.1, thallium flux FluxOr; stronger effect = lower value. activity change, % (tested at about 1.8 µM). 340,000 compounds, 0.95% hits;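 active = maximum activity change below -70%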;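 note: thallium influx rate constant from kinetic fluorescence after stimulation buffer; % is set by controls: 0 for no effect and ±100 for the full control effect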
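FluxOr-based Tl+ influx in U2OS cells transduced with KCNH2 3.1 virus; rate constants normalized to DMSO controls.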
PTHR1 agonist: agonists of human PTHR1 parathyroid hormone receptor | Q03431 | HEK293 GP2 PTHR1 cells, GloSensor cAMP luminescence, 1 h | Potency, µM (highest dose often 115 µM), for inactives: at the top dose activation, actives largely listed as activators | 410,000 compounds, 0.075% hits | AID 743266; note: potency is the fitted concentration of half-maximal effect; nearly all actives have a fitted effect of over 55% in size
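HEK-293-derived GP2 cells expressing PTHR1 and a GloSensor cAMP reporter, 3,000/well, plated overnight, given luciferin plus IBMX (each 0.5 mM as added) for 1 h at 37 °C, then compound for 1 h at 37 °C. Luminescence was read after 15 min at room temperature.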
RXFP1 antagonist: RXFP1 (human) relaxin receptor antagonism; 350,000 compounds, 0.59% hits; activity change, negative = inhibition, % at 57.5 µM; Q9HBX9; HEK293-RXFP1, relaxin-stimulated cAMP HTRF, 30 min; stronger effect = lower value;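 active = activity change of -60% or lower, but not beyond a set lower limit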; note: % is set by controls: 0 for no effect and ±100 for the full control effect
GRP78 ERSR act: induces the endoplasmic reticulum stress response in human glioma cells. Potency, µM, without a hit: top-dose activation, usual class: activators. 420,000 compounds, 0.02% hits. AID 602332. U87-MG GRP78 promoter luciferase reporter, 16 h; note: potency is the fitted concentration of half-maximal effect; series mostly up to about 76 µM; % of control where 0% means no effect; nearly all actives have a fitted effect of over 35% in size
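ERSR induction read as luciferase luminescence (Bright-Glo, 10 min at room temperature) in stably transfected human U87-MG glioma cells exposed to compounds for 16 h, using GRP78 as sensor.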
RXFP1 ag: RXFP1 (human) receptor agonism | Q9HBX9 | HEK293T-RXFP1 cAMP TR-FRET, 30 min; response scale: percent of porcine relaxin response, buffer zero | AID 2676 | Potency, µM (top dose mostly 57.5 µM), for the others: at the top dose activation, actives largely listed as activators | 370,000 compounds, 0.3% hits; note: potency is the fitted concentration of half-maximal effect; % is set by controls: 0 for no effect and ±100 for the full control effect; nearly all actives have a fitted effect of over 60% in size
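Agonist response is measured as cAMP accumulation in an RXFP1-transfected HEK293T line under PDE4 inhibition. Values are scaled between buffer-only and 29 nM porcine relaxin, and EC50s come from standard Hill equation fits.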
KCNH2 WT inh: inhibitors of human wildtype KCNH2 potassium channel | Q12809 | U2OS, BacMam KCNH2, thallium flux FluxOr; stronger effect = lower value | activity change, % at 1.84 µM | 340,000 compounds, 0.37% hits;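 active = maximum activity change below -70%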; note: % is set by controls: 0 for no effect and ±100 for the full control effect
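U2OS cells were transduced with wild-type KCNH2 virus (2.03 x 10^8 / mL) for 4 h at room temperature, then cultured overnight at 37 C. Thallium flux was read with FluxOr dye. Rate constants were normalized to DMSO controls.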
* = called active by the depositor; [ ] = dose if it differs, or a comment. Unless noted, calls come from the whole dose curve; as a rule, active = well fitted curve in the direction sought with a large enough effect; inconclusive = small, poorly fitted or top-dose-only effect, or another doubt; inactive = no such curve, though single readings can be large; an effect the other way counts as inactive or inconclusive.

For COc1ccc(-c2nn3c(=O)cc(CN4CCN(C(=O)Nc5cc(C)ccc5C)CC4)nc3s2)cc1 the results were PTHR1 agonist -9.8%, GRP78 ERSR act -2.1% and RXFP1 ag 1.2%.
Screening COc1ccc(S(=O)(=O)N2CCOCC2)cc1NC(=O)CSc1nnc(C2CC2)n1C returned KCNH2 3.1 block 7.0, PTHR1 agonist -16.7%, RXFP1 antagonist 3.6, GRP78 ERSR act -0.9% and KCNH2 WT inh -6.9.
CN(C[C@H](Cc1ccccc1)N(CCN(CCc1ccccc1)N=O)N=O)N=O was read as KCNH2 3.1 block -199.7*, PTHR1 agonist 5.0%, GRP78 ERSR act -0.7%, RXFP1 ag -0.3% and KCNH2 WT inh 18.9.
CCOc1ccc(C(C(=O)NCC2CCCO2)N(C(=O)c2snc(C(N)=O)c2N)c2cccc(F)c2)cc1 (stereo unspecified) was read as KCNH2 3.1 block 4.0, PTHR1 agonist -16.8%, RXFP1 antagonist -90.5*, GRP78 ERSR act -2.5%, RXFP1 ag -0.1% and KCNH2 WT inh -7.3.
CCc1nc(N)nc(N)c1-c1ccc(N(C)Cc2ccccc2)c([N+](=O)[O-])c1 was read as KCNH2 3.1 block inconclusive, PTHR1 agonist -18.4%, RXFP1 antagonist -103.4*, GRP78 ERSR act -6.3% and KCNH2 WT inh -20.5.
For CCOC(=O)CNc1nc(Cl)c(C#N)s1 the results were KCNH2 3.1 block -6.9, PTHR1 agonist 19.4%, RXFP1 antagonist -6.6, GRP78 ERSR act -3.5%, RXFP1 ag 0.2% and KCNH2 WT inh 10.3.
For CCOC(=O)C1(CCOc2ccccc2)CCN(Cc2ccc(OCCO)cc2)CC1 the results were KCNH2 3.1 block -109.8*, PTHR1 agonist -27.3%, RXFP1 antagonist 4.6, GRP78 ERSR act -2.4%, RXFP1 ag 0.4% and KCNH2 WT inh -77.0*.
For Cc1ccc(/C=C/C(=O)c2ccc(C)cc2)cc1 the results were KCNH2 3.1 block -0.7, PTHR1 agonist -48.4%[57.5 µM], RXFP1 antagonist 5.9, GRP78 ERSR act 5.9%, RXFP1 ag -0.7% and KCNH2 WT inh -27.4.
Screening CCOc1ccc(CN2CCN(Cc3cc4c(cc3Cl)OCO4)CC2CCO)cc1 (stereo unspecified) returned KCNH2 3.1 block -119.2*, PTHR1 agonist inactive, RXFP1 antagonist -10.4, GRP78 ERSR act -5.1%, RXFP1 ag -1.8% and KCNH2 WT inh -110.7*.
For CCOc1ccc(N(CCCCO)C(=S)NC(=O)c2ccc(C)c(Br)c2)cc1 the results were KCNH2 3.1 block 2.6, PTHR1 agonist -5.4%, RXFP1 antagonist -89.5*, GRP78 ERSR act 5.6%, RXFP1 ag 0.2% and KCNH2 WT inh 3.7.
`CCOC(=O)c1cc2c(=O)n3ccccc3nc2n(Cc2ccco2)c1=NC(=O)c1ccccc1Br` gave PTHR1 agonist -21.5%, GRP78 ERSR act -3.4% and RXFP1 ag 11.2%.
Screening N#Cc1ccc(OCC(=O)N2CCN(c3ccc(C(F)(F)F)cn3)CC2)cc1 returned KCNH2 3.1 block -92.4*, PTHR1 agonist -16.2%, RXFP1 antagonist -2.6, GRP78 ERSR act -6.1%, RXFP1 ag 4.7% and KCNH2 WT inh -41.1.
CCN1C(=O)CC(Sc2ccccc2C(=O)O)C1=O (stereo unspecified) was read as KCNH2 3.1 block -104.2*, PTHR1 agonist inconclusive, RXFP1 antagonist 12.1, GRP78 ERSR act -3.6%, RXFP1 ag -0.1% and KCNH2 WT inh -18.8.
c1ccc(-c2nc3nonc3c3nc4ccccc4n23)cc1 was read as KCNH2 3.1 block -79.8*, PTHR1 agonist -5.0%[57.5 µM], RXFP1 antagonist -22.2, GRP78 ERSR act -3.2%, RXFP1 ag 11.7% and KCNH2 WT inh 5.3.
`CC(C)C(c1nnnn1Cc1ccc(F)cc1)N1CCN(Cc2ccc3c(c2)OCO3)CC1` (stereo unspecified) gave KCNH2 3.1 block -71.4*, PTHR1 agonist -21.3%[57.5 µM], RXFP1 antagonist -16.0, GRP78 ERSR act 3.8%, RXFP1 ag 1.3% and KCNH2 WT inh 1.4.
For Cc1ccc(Nc2c(-c3ccc(C)s3)nc3ncccn23)cc1 the results were PTHR1 agonist -28.5%, RXFP1 antagonist -19.4, GRP78 ERSR act 4.1% and RXFP1 ag 10.0%.
For CCN1CCN(C(c2nnnn2Cc2ccc3c(c2)OCO3)C(C)C)CC1 (stereo unspecified) the results were KCNH2 3.1 block -2.1, PTHR1 agonist -20.7%, RXFP1 antagonist 1.9, GRP78 ERSR act -3.5%, RXFP1 ag 0.9% and KCNH2 WT inh 4.0.
CCOc1ccccc1NC(=O)CCn1nc(C)c(S(=O)(=O)N2CCCCC2)c1C was read as KCNH2 3.1 block 34.3, PTHR1 agonist -4.4%, RXFP1 antagonist 28.7, GRP78 ERSR act -8.0%, RXFP1 ag -2.8% and KCNH2 WT inh 14.4.
For COCCCn1c(SCC(=O)OC2CCCCC2)nnc1-c1cccs1 the results were KCNH2 3.1 block 6.5, PTHR1 agonist 0.282µM*, RXFP1 antagonist 9.5, GRP78 ERSR act 3.6%, RXFP1 ag 2.5% and KCNH2 WT inh 15.2.
`COc1ccccc1OC(C)C(=O)N1CC(=O)Nc2ccccc21` (stereo unspecified) gave KCNH2 3.1 block -2.5, PTHR1 agonist -3.3%, RXFP1 antagonist -23.2, GRP78 ERSR act -8.0%, RXFP1 ag 2.4% and KCNH2 WT inh 5.7.
For Oc1ccc(-c2nccs2)cc1 the results were KCNH2 3.1 block -120.1*, PTHR1 agonist inactive, RXFP1 antagonist -7.6, GRP78 ERSR act 5.9% and KCNH2 WT inh 15.7.
`S=c1[nH]cc(-c2ccccc2)[nH]1` gave KCNH2 3.1 block 3.5, PTHR1 agonist inactive, RXFP1 antagonist -7.2, GRP78 ERSR act -1.0%, RXFP1 ag 2.4% and KCNH2 WT inh -4.9.
Screening COc1ccc(NS(=O)(=O)c2ccc(O)c(NC(=O)c3ccc(S(=O)(=O)N4CCCC4)cc3)c2)cc1 returned KCNH2 3.1 block 7.4, PTHR1 agonist inactive, RXFP1 antagonist -60.1*, GRP78 ERSR act -7.4%, RXFP1 ag -1.5% and KCNH2 WT inh -2.5.
O=C(Cn1c(C(=O)N2CCN(C3CCCCC3)CC2)cc2sccc21)c1ccccc1 was read as PTHR1 agonist -2.9%[57.5 µM], RXFP1 antagonist -8.4, GRP78 ERSR act -3.8%, RXFP1 ag 0.6% and KCNH2 WT inh -18.9.
`CCOc1cc(C(=O)Nc2ccc([N+](=O)[O-])cn2)cc(OCC)c1OCC` gave KCNH2 3.1 block -4.8, PTHR1 agonist -9.1%, RXFP1 antagonist 5.2, GRP78 ERSR act -1.0%, RXFP1 ag 0.3% and KCNH2 WT inh 1.1.
`COc1ccc(-c2cc(C(=O)N3CCCc4ccccc43)no2)cc1OC` gave KCNH2 3.1 block -27.9, PTHR1 agonist 13.6%[57.5 µM], RXFP1 antagonist -24.6, GRP78 ERSR act 3.6%, RXFP1 ag -1.1% and KCNH2 WT inh -19.4.

Compound activity deposited in PubChem by National Center for Advancing Translational Sciences (NCATS).
